Compound activity deposited in PubChem BioAssay by National Center for Advancing Translational Sciences (NCATS).
USP1 inh = USP1/UAF1 (human) deubiquitinase inhibition. recombinant USP1/UAF1, Ub-Rhodamine cleavage fluorescence. Potency, µM (titrated, usually from 57.1 µM), actives largely listed as inhibitors. actives 0.23% (n = 390,000). AID 743255; also: nearly all actives have a fitted effect of over 60% in size
Target sequence (O94782 whole entry, looked up): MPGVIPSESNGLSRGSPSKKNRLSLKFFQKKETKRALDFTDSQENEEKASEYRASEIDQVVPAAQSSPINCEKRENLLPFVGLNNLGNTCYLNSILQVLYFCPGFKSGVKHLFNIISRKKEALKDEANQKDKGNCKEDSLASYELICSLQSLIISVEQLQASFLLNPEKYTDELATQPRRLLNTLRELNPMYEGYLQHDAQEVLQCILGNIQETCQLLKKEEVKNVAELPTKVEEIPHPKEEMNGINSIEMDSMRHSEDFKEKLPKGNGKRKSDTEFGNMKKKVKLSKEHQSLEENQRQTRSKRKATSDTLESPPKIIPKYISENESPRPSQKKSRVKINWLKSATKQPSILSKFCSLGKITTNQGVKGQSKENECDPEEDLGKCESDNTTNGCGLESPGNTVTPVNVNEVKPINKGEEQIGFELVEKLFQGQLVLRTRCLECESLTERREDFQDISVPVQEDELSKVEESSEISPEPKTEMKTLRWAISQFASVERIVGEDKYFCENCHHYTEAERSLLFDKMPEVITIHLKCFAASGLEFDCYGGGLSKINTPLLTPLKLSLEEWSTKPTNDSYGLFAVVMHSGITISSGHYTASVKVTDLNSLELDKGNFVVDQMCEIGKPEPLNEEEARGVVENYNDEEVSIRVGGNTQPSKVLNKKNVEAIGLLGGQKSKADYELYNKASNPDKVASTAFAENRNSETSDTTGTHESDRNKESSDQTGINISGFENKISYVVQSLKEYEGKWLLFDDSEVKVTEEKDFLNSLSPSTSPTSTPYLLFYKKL
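High-throughput fluorogenic screen: 1nM USP1/UAF1 complex, Ub-Rho substrate 150nM final, 50mM HEPES pH 7.8 with 0.5mM EDTA, 0.1 mg/ml BSA, 1mM TCEP and 0.01% Tween-20.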
IL-1B inflam inh = blocks inflammasome-driven IL-1 beta release; THP-1 LPS/ATP IL-1B secretion, AlphaLISA, 16 h; active compounds read low; activity change, % at 57.5 µM; actives 4.7% (n = 360,000); AID 743279; in the data active = activity change below about -50%; inconclusive = mostly about -30% to -49%
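Secreted IL-1B measured by AlphaLISA bead assay after 16 h compound exposure of THP-1 cells; compounds (final up to 57.5 uM) added 1 h before LPS (250 ng/mL) and ATP (1.25 mM) stimulation; lower signal means less secretion.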
ATXN2 expr inh = inhibitors of ATXN2 expression | HEK-293 ATXN2-luciferase reporter, luminescence, 24 h | Potency, µM (doses to about 57 µM), most hits filed as inhibitors | actives 0.72% (n = 360,000); also: nearly all actives have a fitted effect of over 55% in size
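qHTS (up to 57 uM final) was run with 24 h compound exposure of reporter cells at 37 °C. Each well was multiplexed: SteadyGlo luminescence measured ATXN2-luciferase expression after a fluorogenic Gly-Phe-AFC viability readout (25 uM final).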
ATXN viability = cell viability loss in ATXN counter-screen; S2 cells (HEK-293 line with an ATXN2-luciferase reporter) viability, CellTiter-Fluor protease fluorescence, 24 h; Potency, µM (series often up to 56.7 µM), usual class: cytotoxic; actives 0.49% (n = 400,000); also: nearly all actives have a fitted effect of over 40% in size
USP2a block = blocks human ubiquitin-specific protease USP2a; O75604; actives 0.01% (n = 330,000); USP2 core, Ub-CHOP2 coupled fluorogenic reporter, 485/531; AID 463254; Potency, µM (titrated, usually from 38.3 µM), hits mostly inhibitors
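Cell-free coupled assay: 10nM USP2 core preincubated 30min RT with compound in Tris-HCl pH 8.0/CaCl2/CHAPS buffer, then 25nM Ub-CHOP2 and 25nM reporter substrate; fluorescence (Ex 485/Em 531) read after 60min RT, normalized to NEM inhibition, concentration-response curves fitted.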
A number is an active result; . = inactive; ? = inconclusive; / = not tested or not shown; ! = a repeat was not active; [ ] = dose if it differs, or a comment. Hits are enriched below; roughly 4.8% of the tested compounds scored in any of these assays. Unless noted, calls follow the shape of the dose curve; as a rule, active = well fitted curve in the direction sought with a large enough effect; inconclusive = small, poorly fitted or top-dose-only effect, or another doubt; inactive = no such curve, though single readings can be large; an effect the other way counts as inactive or inconclusive.

SMILES	USP1 inh	IL-1B inflam inh	ATXN2 expr inh	ATXN viability	USP2a block
Cc1cc2nc(N=C(N)N)nc(C)c2cc1C	.	-78	/	?	.
CCn1c(=O)c([N+](=O)[O-])c(N2CCSCC2)c2ccccc21	.	.	.	.	.
CC(NC(=O)c1cc2cc(Br)ccc2oc1=N)c1ccccc1 (centres undefined)	.	-51	.	.	.
CCOC(=O)COc1ccc2ccccc2c1/C=C/[N+](=O)[O-]	.	-92	?	14µM	.
COc1ccc(C=CC(=O)C=CC=Cc2ccccc2)cc1	.	-52	.	.	/
CCCC(=O)N/C(N)=N/c1nc(C)c2cc(C)ccc2n1	.	.	.	?	.
Cc1[nH]c(C=C2C(=O)Nc3ccccc32)c(C)c1CCC(=O)O	/	/	1.1µM	/	/
O=c1c2ccccc2ncn1Cc1ccc(Cl)c(Cl)c1	.	.	.	?	.
Cc1cc(N2CCCCCC2)nc(-c2ccccc2O)n1	.	.	.	.	.
Cc1cc(C=C2C(=O)c3ccccc3C2=O)c(C)n1-c1ccccc1	?	.	.	.	.
CC(C)N(Cc1nc(-c2ccc(Cl)cc2)no1)C(=O)/C=C/c1ccccc1	.	-62.1	.	.	.
O=C(Nc1cc(C(=O)NC2CCOCC2)c2c(c1)ncn2C1CCCC1)c1ccccc1	/	/	/	.	/
O=c1nc(/C=C/c2cccn2-c2ccc([N+](=O)[O-])cc2)cc(C(F)(F)F)[nH]1	.	.	.	.	.
CCOC(=O)[C@H]1[C@H]2COc3ccc(Br)cc3[C@H]2N2C(=O)CN(Cc3ccc(Cl)cc3)C(=O)[C@@]12C	.	-52.4	.	.	/
COc1cc(C)cc(C(=O)C=Cc2ccccc2)c1O	.	-59	.	.	/
Cc1ccc(Nc2nc(N/N=C/c3c[nH]c4ccccc34)nc(N3CCOCC3)n2)cc1	.	-67	.	.	.
CCSc1nc(-c2ccc(Cl)cc2)nc2c1Cc1c(CO)cnc(C)c1O2	.	/	.	.	/
O=[N+]([O-])c1ccc(C=CC=Cc2ccccc2)cc1	.	.	/	.	/
CC(C)n1c(=O)c2ccccc2n1Cc1cn(-c2ccc(Cl)cc2)nn1	/	.	.	.	/
COc1ccc(CCN(C)CC(O)COC(c2ccc(F)cc2)c2ccc(F)cc2)cc1OC (centres undefined)	.	-92.3	.	.	.
CN(C)c1ccc(N=Nc2cccc(F)c2)cc1	.	.	.	.	.
CC(C)N1CCc2c(sc(NC(=O)c3ccc(C(=O)c4ccccc4)cc3)c2C(N)=O)C1	.	-98.1	?	?	.
CCOC(=O)N1CCN([N+]([O-])=NOc2ccc([N+](=O)[O-])cc2C#N)CC1	/	/	.	/	/
Cc1cc(C(=O)OCC(=O)Nc2ccc(F)cc2F)c(C)o1	.	-55	.	.	.
CN1/C(=C\C(=O)c2cncc(Br)c2)C(C)(C)c2ccccc21	.	-51	.	.	.
SMILES	USP1 inh	IL-1B inflam inh	ATXN2 expr inh	ATXN viability	USP2a block
CN(C)c1nc(CN2CCCCC2c2cccnc2)nc2ccccc12 (centres undefined)	/	/	/	.	/
CC(C)(C)C(=O)N1CCN(c2ccc(NC(=O)c3ccc4c(c3)OCCO4)cc2)CC1	.	-77	?	.	.
O=C(COC(=O)[C@@H]1CC(O)CN1S(=O)(=O)c1ccc(Cl)cc1)NC(=O)NCc1ccccc1 (some centres undefined)	.	.	.	.	.
COc1ccc(/C=C/C(=O)c2ccccc2)cc1COc1ccccc1F	.	-64.9	.	.	.
O=S(=O)(Nc1c(S(=O)(=O)c2ccccc2)c2nc3ccccc3nc2n1C1CCCCC1)c1ccccc1	3.2µM	-69	.	.	.
O=C1c2ccccc2-c2onc3ccc(NCCCn4ccnc4)c1c23	28.2µM	-97.4	?	?	?
COc1ccc(/C=C/C(=O)c2ccccc2O)cc1CN1CCOCC1	.	.	.	.	.
COc1ccccc1N1CCN(c2ncnc3c2nc2n3CCCC2)CC1	.	/	?	?	/
COc1ccc(CC(=O)Nc2nnc3n2CCS3)cc1	.	/	.	.	/
Fc1cccc(Cl)c1CSc1nnc(-c2ccncc2)o1	.	.	.	.	.
COc1ccc(NC(=O)c2ccc(NC(=O)c3ccco3)cc2)c(OC)c1	.	-50	.	.	.
CCc1ccccc1NC(=S)/N=C(\N)Nc1nc(C)c2cc(C)ccc2n1	.	-101	.	?	.
Cc1ccc(-c2oc3ncnc(N)c3c2-c2ccc(C)cc2)cc1	.	.	.	.	.
COc1cc2c[n+](C)c3c4ccccc4ccc3c2cc1OC	.	-112	.	.	/
Cc1nn(CCCC(=O)Nc2cc(C(F)(F)F)ccc2Cl)c(=O)c2c1sc1ccccc12	.	/	/	/	/
COC(=O)/C=C/c1ccc2c(c1)OCO2	.	.	.	.	.
Cc1ccc(NC(=O)CSCC(=O)Nc2cc(Cl)ccc2N2CCOCC2)cc1	.	.	.	.	.
O=C(NCC[C@H]1CC[C@H](NS(=O)(=O)c2ccccc2F)[C@@H](CO)O1)c1ccc(F)cc1	/	.	/	/	/
COCCCn1c(=O)/c(=C\c2ccccc2OC(F)F)s/c1=C(/C#N)C(=O)NCCOC	.	.	.	/	.
Nc1ccc(O)c2c1C(=O)c1ccccc1C2=O	.	-56.9	.	20µM	.
CC(=O)Nc1cccc(NC(=O)c2csc(C)c2)c1	.	.	.	.	.
Cc1ccc2nc(-c3cccc(SC4CCCCC4)c3)c(NC3CCCCC3)n2c1	.	.	.	.	.
CC(=O)Nc1ccc(S[C@@H](CCN2CC[C@H](C(C)(C)C)CCC2=O)c2ccccc2)cc1	.	-74	?	32µM	.
N[C@H]1CN(c2c(F)cc3c(=O)c(C(=O)O)cn(C4C[C@@H]4F)c3c2Cl)CC12CC2 (some centres undefined)	/	/	.	.	/
O=C(Nc1ccc(N2CCCCC2)cc1)c1ccc2c(c1)OCCO2	.	.	.	.	.
SMILES	USP1 inh	IL-1B inflam inh	ATXN2 expr inh	ATXN viability	USP2a block
CCSc1nc2ccccc2n1C(=O)/C=C\c1ccc(OC)c(OC)c1	.	-97	13µM	?	.
Cc1cccc(NC(=O)c2nc[nH]c2C(=O)Nc2cc(Br)ccc2F)c1	.	.	.	.	/
COc1ccc(-c2nc(SC)n(C)c(=O)c2C#N)cc1OC	.	-76	.	.	.
Cc1ccc2nc(Cl)c3nnnn3c2c1	.	-94	?	?	.
CCOC(=O)CCCCC(=O)c1[nH]c(=O)[nH]c1CSCCO	.	-83.9	.	.	.
O=c1cc(-c2cccc3c2Sc2ccccc2S3)oc(N2CCOCC2)c1	/	/	.	/	/
Cc1ccn2c(NCc3ccccc3)c(-c3cccc(SC4CCCCC4)c3)nc2c1	?	-79.4!	?	?	.
COc1cc(O)c(C(CC(=O)N2CCCCC2)c2ccc3c(c2)OCO3)c(OC)c1 (centres undefined)	.	.	.	.	.
